Laboratory results published in PubChem BioAssay (NCATS).
Several values for one entry are separate records, joined by “and”; a condition that tells them apart may be missing. Identical values can stand only once. Values without a mark were called inactive. Results filed as inconclusive are left out. Activity calls are given as the source filed them. Unless noted, calls come from the whole dose curve; as a rule, active = well fitted curve in either direction with a large enough effect (not every such curve was filed as active); inconclusive = small, poorly fitted or top-dose-only effect, or another doubt; inactive = flat fitted curve, though single readings scatter.

Columns and labels:
[1] = AP1 Signaling Pathway (AID 357); conditions: ME-180 AP-1-bla reporter, EGF-induced, beta-lactamase ratio, 5 h;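 note: ME-180 reporter cells stimulated with EGF at its EC50 level; % is set by controls: 0 for no effect and ±100 for the full control effect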
Summary of the method: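 A ratiometric CCF4 readout (405 nm excitation; 460 and 530 nm emission) quantified AP-1-driven beta-lactamase in ME-180 cells after 5 h with compound and EC50 EGF; AC50 values were derived for activators and inhibitors.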

[2] = target: Cytochrome P450 1A2 (Homo sapiens) (UniProt P05177); experiment: p450-cyp1a2 (AID 410; calls by dose curve; note: potency is the fitted concentration of half-maximal effect;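 for activity change, negative = inhibition: -100% = full effect of reference inhibitor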); conditions: recombinant CYP1A2, luciferin-ME demethylation, luminescence; series mostly up to 25.6 µM
Summary of the method: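 Inhibition was calculated relative to 57 uM furafylline (full inhibition). The reaction used human CYP1A2 at 20nM with Luciferin-ME at its Km, 100uM, driven by an NADPH-regenerating system for 60 min at room temperature.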

[3] = Cell Viability - BJ (AID 421; calls by dose curve;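 note: potency is the fitted concentration of half-maximal effect; cells exposed to compound for 40 hours at 37 °C before readout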); conditions: BJ fibroblast viability, qHTS
Summary of the method: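 Quantitative HTS: ATP depletion in BJ cells after 40 hr compound exposure in complete culture medium, detected with CellTiter-Glo; AC50 from standard Hill fits.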

[4] = Cell Viability - Jurkat (AID 426;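 active = dose-dependent loss of cell ATP signal giving a full or clear fitted curve, ranked by lower potency value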;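 note: potency is the fitted concentration of half-maximal effect; cells exposed to compound for 40 hours at 37 °C before ATP read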); conditions: qHTS
Summary of the method: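 Seed 5000 Jurkat E6-1 cells/well; add compound; incubate 40 hr at 37 °C; add CellTiter-Glo; wait 20 min at room temperature; read luminescence. Fit concentration-response with Hill equation for AC50.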

[5] = Cell Viability - HepG2 (AID 433; calls by dose curve;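 note: potency is the fitted concentration of half-maximal effect; cells exposed to compound for 40 hours; potency for ATP loss meaning cytotoxicity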); conditions: qHTS
Summary of the method: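 In this qHTS format, a 40 h, 37 °C compound incubation of HepG2 cells in complete medium precedes a 20 min CellTiter-Glo step at room temperature. Tamoxifen and doxorubicin serve as positive controls; Hill-equation fits yield AC50.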

[6] = Cell Viability - MRC5 (AID 434; calls by dose curve;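 note: potency is the fitted concentration of half-maximal effect; cells exposed to compound for 40 hours at 37 °C; potency reflects cytotoxicity seen as loss of intracellular ATP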); conditions: MRC5 lung fibroblast viability, qHTS
Summary of the method: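 qHTS cytotoxicity in human lung fibroblast MRC5 cells; 40 hr treatment, 37 °C; cellular ATP by luciferase luminescence; DMSO = 0%, 100 uM tamoxifen = 100% inhibition; Hill-fit AC50.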

[7] = NFAT Signaling Pathway (AID 444); conditions: Jurkat NFAT-bla M1, carbachol, beta-lactamase ratio, 5 h;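 note: carbachol stimulus at about its EC50 of 1 µM final; % is set by controls: 0 for no effect and ±100 for the full control effect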
Summary of the method: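 Read-out: CCF4 FRET ratio (460 nm/530 nm) after 1 h RT dye loading, used for %activity and AC50 from titration series. Cells: Jurkat NFAT-β-lactamase/M1 line, treated with compound plus 1 uM carbachol for 5 h, 37 °C.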

[8] = Stat Signaling Pathway (AID 446); conditions: ME-180 (cervical carcinoma) SIE beta-lactamase reporter, IL-6 stimulated, 5 h;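 note: ME-180 cervical cancer cells given 40 pM IL-6 alongside compound; SIE-controlled beta-lactamase reporter measured as 460/530 nm FRET emission ratio; % is set by controls: 0 for no effect and ±100 for the full control effect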
Summary of the method: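 IL-6/STAT signaling read in ME-180 cells via an SIE beta-lactamase reporter. Stimulus was 40 pM IL-6 (its AC50) for 5 hrs, so both activation and inhibition register.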

[9] = target: Glucocorticoid receptor (Homo sapiens) (UniProt P04150); experiment: GR-GFP Redistribution (AID 450;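 active = compounds whose dose series gives a full or clear partial fitted curve of increased nuclear translocation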; note: potency is the fitted concentration of half-maximal effect); conditions: U2OS GR-GFP nuclear translocation, laser cytometry, 2 h
[10] = target: Glucocorticoid receptor (Homo sapiens) (UniProt P04150); experiment: GR-EFC Redistribution (AID 451; calls by dose curve; note: potency is the fitted concentration of half-maximal effect); conditions: CHO-K1 GR-EFC translocation, beta-gal luminescence, 2 h
Summary of the method: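 Translocation of GR-ED fusion to nuclear EA restores b-gal, read by luminescence after 1 h room-temperature detection. Engineered CHO-K1 biosensor cells, 1,000/well, exposed 2 h at 37 C to titrations up to 46 uM final.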

[11] = target: Mitogen-activated protein kinase 10 (Mus musculus) (UniProt Q61831); experiment: JNK3 AlphaScreen Assay (AID 530); conditions: JNK3 lysate, c-Jun phosphorylation; series mostly up to 25.6 µM;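 note: kinase came from lysate of stimulated human HepG2 cells; signal reports phosphorylation of biotinylated GST-cJun 1-79 at Ser73 with 10 µM ATP; % is set by controls: 0 for no effect and ±100 for the full control effect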
Summary of the method: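 Room-temperature AlphaScreen kinase assay; pre-activated HepG2 lysate as JNK3 source, biotin-GST-cJun(1-79) substrate, 10 uM ATP, compound 15 min preincubation.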

[12] = Cell Viability - N2a (AID 540; active = well fitted curve in the direction sought with a large enough effect; an effect the other way counts as inactive or inconclusive; note: potency is the fitted concentration of half-maximal effect; nearly all actives have a fitted effect of over 45% in size); conditions: N2a mouse neuroblastoma cell viability; activity change, negative = cytotoxicity: at 92.2 µM (top of the series)
Summary of the method: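 First, 1500 N2a cells per well incubate 5 hr at 37 °C; next, compounds are added and incubated 40 hr at 37 °C; finally CellTiter-Glo is added and luminescence read after 20 min, with AC50 derived by Hill modeling.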

[13] = Cell Viability - NIH 3T3 (AID 541; active = well fitted curve in the direction sought with a large enough effect; an effect the other way counts as inactive or inconclusive;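 note: potency is the fitted concentration of half-maximal effect; cells exposed to compound for 40 hours; nearly all actives have a fitted effect of over 25% in size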); conditions: NIH 3T3 cell viability, qHTS; activity change, negative = cytotoxicity: at 92.2 µM (top of the series)
Summary of the method: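 AC50 values reflect concentration-dependent loss of intracellular ATP in NIH 3T3 cells after 40 hr treatment in complete culture medium, quantified by luciferase-based luminescence.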

[14] = Cell Viability - HUV-EC-C (AID 542; active = well fitted curve in the direction sought with a large enough effect; an effect the other way counts as inactive or inconclusive;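 note: potency is the fitted concentration of half-maximal effect; cells exposed to compound for 40 hours; nearly all actives have a fitted effect of over 35% in size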); conditions: HUV-EC-C endothelial cell viability, qHTS; series mostly up to 92.2 µM
Summary of the method: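 Decrease in cellular ATP, quantified by luciferase luminescence, reflects toxicity in normal human vascular endothelial HUV-EC-C cells given compound for 40 hr in complete culture medium. Values are AC50s from concentration-response curves.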

[15] = Cell Viability - H-4-II-E (AID 543; active = well fitted curve in the direction sought with a large enough effect; an effect the other way counts as inactive or inconclusive;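 note: potency is the fitted concentration of half-maximal effect; cells exposed to compound for 40 hours; nearly all actives have a fitted effect of over 35% in size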); conditions: H-4-II-E rat hepatoma viability; series mostly up to 92.2 µM
Summary of the method: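 Here, cytotoxicity is measured in the rat hepatoma line H-4-II-E as loss of intracellular ATP after 40 hr compound treatment, detected by luciferase luminescence.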

[16] = Cell Viability - SH-SY5Y (AID 544; active = well fitted curve in the direction sought with a large enough effect; an effect the other way counts as inactive or inconclusive;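 note: potency is the fitted concentration of half-maximal effect; cells exposed to compound for 40 hours; nearly all actives have a fitted effect of over 55% in size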); conditions: SH-SY5Y neuroblastoma cell viability; viability change, negative = cytotoxic: at 92.2 µM (top of the series)
Summary of the method: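 Cytotoxicity is scored as a concentration-dependent fall in intracellular ATP in human SH-SY5Y cells treated 40 hr in complete culture medium. Potency is expressed as AC50 from a Hill equation fit.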

[17] = target: Lysosomal acid glucosylceramidase (Homo sapiens) (UniProt P04062); experiment: Glucocerebrosidase-p2 (AID 348; in the data active = potency below about 10 µM; note: potency is the fitted concentration of half-maximal effect); conditions: purified GBA, blue fluorogenic substrate, 40 min
Summary of the method: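 Compounds titrated from 0.6 nM upwards against 0.2 nM enzyme in pH 5.9 citric acid/KH2PO4, taurocholate, tween-20; blue fluorogenic substrate 80 uM, 40 min room temperature, stopped and read Ex 365/Em 440 for AC50.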

Sequence of Glucocorticoid receptor (Homo sapiens) (P04150 whole entry, looked up, the tested form may be a part): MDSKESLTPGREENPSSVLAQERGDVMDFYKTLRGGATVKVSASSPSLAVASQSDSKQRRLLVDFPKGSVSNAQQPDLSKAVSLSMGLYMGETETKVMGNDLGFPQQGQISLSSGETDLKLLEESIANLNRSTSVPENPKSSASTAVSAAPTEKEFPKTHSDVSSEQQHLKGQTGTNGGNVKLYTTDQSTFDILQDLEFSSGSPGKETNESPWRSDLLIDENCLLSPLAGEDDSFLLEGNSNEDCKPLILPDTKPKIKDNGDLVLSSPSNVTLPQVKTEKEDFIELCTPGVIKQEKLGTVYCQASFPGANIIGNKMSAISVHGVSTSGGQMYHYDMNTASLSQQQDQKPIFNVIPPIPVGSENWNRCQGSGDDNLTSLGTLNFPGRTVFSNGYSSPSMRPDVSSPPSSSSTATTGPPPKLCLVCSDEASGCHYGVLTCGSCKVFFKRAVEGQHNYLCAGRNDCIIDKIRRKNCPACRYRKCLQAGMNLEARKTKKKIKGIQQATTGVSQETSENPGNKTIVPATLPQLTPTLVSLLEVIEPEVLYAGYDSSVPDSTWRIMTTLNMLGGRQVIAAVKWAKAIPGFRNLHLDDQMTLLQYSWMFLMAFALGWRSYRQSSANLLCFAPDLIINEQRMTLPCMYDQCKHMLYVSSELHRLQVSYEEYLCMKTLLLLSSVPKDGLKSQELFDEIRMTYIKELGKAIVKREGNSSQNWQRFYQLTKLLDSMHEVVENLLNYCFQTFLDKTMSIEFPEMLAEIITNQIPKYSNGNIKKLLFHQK
Sequence of Cytochrome P450 1A2 (Homo sapiens) (P05177 whole entry, looked up): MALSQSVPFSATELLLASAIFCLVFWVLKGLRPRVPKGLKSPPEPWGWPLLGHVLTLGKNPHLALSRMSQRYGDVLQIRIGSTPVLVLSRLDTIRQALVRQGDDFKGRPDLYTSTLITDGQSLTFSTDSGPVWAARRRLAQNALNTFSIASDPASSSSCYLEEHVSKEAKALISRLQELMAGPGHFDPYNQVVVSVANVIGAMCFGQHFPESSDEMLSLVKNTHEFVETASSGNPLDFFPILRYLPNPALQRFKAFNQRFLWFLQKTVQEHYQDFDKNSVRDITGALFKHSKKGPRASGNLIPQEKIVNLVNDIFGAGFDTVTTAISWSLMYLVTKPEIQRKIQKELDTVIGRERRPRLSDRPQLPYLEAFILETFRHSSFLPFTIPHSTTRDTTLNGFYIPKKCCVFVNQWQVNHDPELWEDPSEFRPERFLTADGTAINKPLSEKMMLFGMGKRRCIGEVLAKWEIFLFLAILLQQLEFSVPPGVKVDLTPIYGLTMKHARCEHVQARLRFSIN
Sequence of Lysosomal acid glucosylceramidase (Homo sapiens) (P04062 whole entry, looked up): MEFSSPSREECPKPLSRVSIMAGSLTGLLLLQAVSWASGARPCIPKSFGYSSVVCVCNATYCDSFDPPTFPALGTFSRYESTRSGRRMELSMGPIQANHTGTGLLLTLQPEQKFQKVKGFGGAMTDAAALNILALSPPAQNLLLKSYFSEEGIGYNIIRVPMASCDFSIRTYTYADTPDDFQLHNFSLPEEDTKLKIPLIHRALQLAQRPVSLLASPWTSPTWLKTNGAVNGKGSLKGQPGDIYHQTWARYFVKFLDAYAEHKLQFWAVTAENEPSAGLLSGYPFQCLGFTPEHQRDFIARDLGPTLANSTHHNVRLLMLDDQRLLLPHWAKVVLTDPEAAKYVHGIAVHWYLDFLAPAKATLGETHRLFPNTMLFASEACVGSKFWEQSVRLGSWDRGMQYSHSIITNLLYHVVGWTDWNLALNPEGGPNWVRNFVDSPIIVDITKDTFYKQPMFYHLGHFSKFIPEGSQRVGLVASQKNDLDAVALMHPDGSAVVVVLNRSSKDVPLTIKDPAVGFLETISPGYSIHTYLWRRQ

Oc1ccc(O)cc1
activity change, negative = inhibition ([1]; at 38 µM (top of the series)): -22.8%
Potency [2]: inactive
Potency [3]: > 92 µM
Potency [4]: 4.41 µM (active)
Potency [5]: > 92 µM
Potency [6]: > 92 µM
activity change, negative = inhibition ([7]; at 38 µM (top of the series)): -5.74%
activity, negative = inhibition ([8]; at 38 µM (top of the series)): 3.99%
Potency [9]: > 46 µM
Potency [10]: > 46 µM
outcome [11]: inactive
Potency [12]: 20 µM (active)
Potency [13]: 20 µM (active)
Potency [14]: 39.8 µM (active)
Potency [15]: 79.4 µM (active)
Potency [16]: 3.16 µM (active)

Nc1nc2ncc(CNc3ccc(C(=O)N[C@@H](CCC(=O)O)C(=O)O)cc3)nc2c(=O)[nH]1
activity change, negative = inhibition ([1]; at 17.2 µM (top of the series)): 0.033%
Potency [2]: inactive
activity change, negative = inhibition ([7]; at 17.2 µM (top of the series)): 2.08%
activity, negative = inhibition ([8]; at 17.2 µM (top of the series)): 1.24%
Potency [9]: > 20.6 µM
Potency [10]: > 20.6 µM
outcome [11]: inactive

C1CCc2nnnn2CC1
activity change, negative = inhibition ([1]; at 17.2 µM (top of the series)): 8.91%
activity change, negative = inhibition ([1]; at 38 µM (top of the series)): 6.67%
Potency [2]: inactive
activity change, negative = inhibition ([7]; at 17.2 µM (top of the series)): -9.11%
activity change, negative = inhibition ([7]; at 38 µM (top of the series)): -6.06%
activity, negative = inhibition ([8]; at 17.2 µM (top of the series)): 5.56%
activity, negative = inhibition ([8]; at 38 µM (top of the series)): -9.49%
outcome [11]: inactive

CCCn1c(=O)[nH]c(=O)c2[nH]cnc21
activity change, negative = inhibition ([1]; at 17.2 µM (top of the series)): 4.48%
activity change, negative = inhibition ([1]; at 38 µM (top of the series)): 4.71%
Potency [2]: inactive
activity change, negative = inhibition ([7]; at 17.2 µM (top of the series)): -21.8%
activity change, negative = inhibition ([7]; at 38 µM (top of the series)): 4.56%
activity, negative = inhibition ([8]; at 17.2 µM (top of the series)): 4.71%
activity, negative = inhibition ([8]; at 38 µM (top of the series)): -5.28%
outcome [11]: inactive

OC(CCN1CCCCC1)(c1ccccc1)c1ccccc1
Potency [17]: > 11.4 µM
activity change, negative = inhibition ([1]; at 7.69 µM (top of the series)): -3.31%
activity change, negative = inhibition ([1]; at 17.2 µM (top of the series)): 7.98% and -4.16%
Potency [2]: inactive
activity change, negative = inhibition ([7]; at 7.69 µM (top of the series)): -73.6% (active)
activity change, negative = inhibition ([7]; at 17.2 µM (top of the series)): -42.4% (active) and -77.8% (active)
activity, negative = inhibition ([8]; at 7.69 µM (top of the series)): -4.56%
activity, negative = inhibition ([8]; at 17.2 µM (top of the series)): 8.93% and 3.51%
outcome [11]: inactive

O=C(CCCN1CCC(O)(c2ccc(Br)cc2)CC1)c1ccc(F)cc1
activity change, negative = inhibition ([1]; at 17.2 µM (top of the series)): 13.1%
Potency [2]: 5.01 µM (active)
activity change, negative = inhibition ([7]; at 17.2 µM (top of the series)): -24.7%
activity, negative = inhibition ([8]; at 17.2 µM (top of the series)): 1.5%
Potency [9]: > 20.6 µM
Potency [10]: > 20.6 µM
outcome [11]: inactive
